PubChem BioAssay (NCI)
The panel holds about 83,000 compounds, 20% with a hit somewhere; the sample as a whole holds those more often.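 96-well plates, one dose, 48 hours. Percent growth reported; active if below 10.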 Unmarked numbers belong to inactive results. Calls of active or inactive are those of the source.

Columns and labels:
Test in all cases: NCI-60 one-dose screen, 48 h (100 = growth as untreated, 0 = no growth, -100 = all killed)
Details in all cases: 10 µM
SR leukemia = test system: SR leukemia
RPMI-8226 leukemia = test system: RPMI-8226 leukemia
OVCAR-8 ovarian = test system: OVCAR-8 ovarian
OVCAR-5 ovarian = test system: OVCAR-5 ovarian
OVCAR-4 ovarian = test system: OVCAR-4 ovarian
SK-OV-3 ovarian = test system: SK-OV-3 ovarian
IGROV1 ovarian = test system: IGROV1 ovarian
OVCAR-3 ovarian = test system: OVCAR-3 ovarian
HS 578T breast = test system: HS 578T breast
NCI/ADR-RES ovarian = test system: NCI/ADR-RES ovarian
T-47D breast = test system: T-47D breast
BT-549 breast = test system: BT-549 breast
MDA-MB-435 melanoma = test system: MDA-MB-435 melanoma
SW-620 colon = test system: SW-620 colon
MCF7 breast = test system: MCF7 breast
HCT-116 colon = test system: HCT-116 colon
HCC-2998 colon = test system: HCC-2998 colon
KM12 colon = test system: KM12 colon

Structure (SMILES)	growth (SR leukemia)	growth (RPMI-8226 leukemia)	growth (OVCAR-8 ovarian)	growth (OVCAR-5 ovarian)	growth (OVCAR-4 ovarian)	growth (SK-OV-3 ovarian)	growth (IGROV1 ovarian)	growth (OVCAR-3 ovarian)	growth (HS 578T breast)	growth (NCI/ADR-RES ovarian)	growth (T-47D breast)	growth (BT-549 breast)	growth (MDA-MB-435 melanoma)	growth (SW-620 colon)	growth (MCF7 breast)	growth (HCT-116 colon)	growth (HCC-2998 colon)	growth (KM12 colon) [%]
O=C(CCCCCCC(=O)Nc1ccccc1)NO	9.82% (active)	12.8%	9.38% (active)	1.38% (active)	38.3%	1.71% (active)	23.7%	-1.79% (active)	22.2%	-18.2% (active)	-12.6% (active)	53.9%	-22% (active)	-25.7% (active)	9.87% (active)	4.45% (active)	0.434% (active)	14.4
Cc1ccc(-c2c3c(N)nc(-c4cccnc4)nc3nc3c2c(C)nn3-c2ccccc2)cc1	82.5%	81.2%	82%	90.8%	50.8%	66.2%	103%	104%	72%	90.3%	81.8%	100%	82.7%	102%	87.7%	81.1%		
O=C1/C=C/[C@@H](O)[C@@H]2C[C@@H](O)C[C@H]2/C=C/CCC[C@H](C(F)(F)F)O1	-5.34% (active)	-23.8% (active)	2.07% (active)	16.2%	28.5%	57.8%	19.4%	-28% (active)	38.5%	-9.43% (active)	-57.2% (active)	15.8%	6.68% (active)	-23.1% (active)	-64.2% (active)	-30.4% (active)	-36.5% (active)	30
CCOC(=O)c1cc(C(=O)c2cc(OC)c(OC)c(OC)c2)n2c1ccc1c3cccnc3ccc12	17.5%	61.8%	56.2%	91.9%	89.7%	78.1%	67.8%	61.5%	72.8%	33.9%	50.7%	68.9%	8.8% (active)	23.6%	28.8%	21.6%	81.9%	41.5
CNS(=O)(=O)Oc1ccc(-c2ccc3occc3c2)cc1	111%	109%	99.5%	88.8%	98.4%	111%	99.8%	107%	110%	102%	89.1%	91.5%	100%	102%	111%	95.5%	96.5%	99
CC(C)=CCC/C(C)=C/CC/C(C)=C/CC/C=C(\C)CC/C=C(\C)CCC(=O)Nc1ccn(C2OC(CO)C(O)C2(F)F)c(=O)n1 (stereo not given)	-16.1% (active)	32.1%	19.2%	74.6%	39.9%	31%	40%	40.2%	42.5%	38.8%	41%	18.3%	29.9%	33.6%	21.8%	20.3%	82.4%	
N#Cc1c(-c2ccc(Cl)cc2)csc1NC(=O)Nc1ccc(Cl)c(C(F)(F)F)c1	-15.1% (active)	1.61% (active)	23%	60.2%	-26.4% (active)	19.9%	22.1%	-19.7% (active)	29.6%	8.74% (active)	-17.7% (active)	6.57% (active)	26%	11.1%	3.1% (active)	-14.7% (active)		
CCOC(=O)c1cc(C(=O)c2cc(OC)cc(OC)c2)n2ncc3ccccc3c12	4.68% (active)	33%	34.4%	55.2%	-18% (active)	37.6%	43.5%	-13.5% (active)	17.8%	19.1%	12.8%	27.3%	4.07% (active)	8.21% (active)	15.9%	4.23% (active)	69.1%	25.9
COc1ccc2c(c1)C(=O)/C(=C/c1ccc([N+](=O)[O-])o1)O2	2.34% (active)	-3.06% (active)	-71.6% (active)	-52.2% (active)	-87% (active)	48.7%	-66.3% (active)	-84.5% (active)	17.8%	13.4%	-46.9% (active)	-49.9% (active)	-72.5% (active)	-60.4% (active)	-18.7% (active)	-44.9% (active)	-78.5% (active)	
COc1cc2cc(Oc3ccc(NC(=O)c4cccc(C(F)(F)F)c4)cc3)c(C)nc2cc1OC	28%	17.5%	42.5%	70.2%	43.2%	23.4%	36.1%	15%	41.2%	26%	91.6%	16.3%	24.5%	54.8%	31%	18.1%	62.3%	25.8
Cc1cc(Cl)ccc1Nc1nc(C(F)(F)F)ccc1C(=O)N/N=C/c1cccc(O)c1	-13% (active)	24.1%	62.6%	51.1%	33.8%	38.8%	27.7%	35.9%	-17.5% (active)	26.6%	39.8%	9.22% (active)	56%	27.8%	29.9%	17.6%	31.9%	41.8
C=CCn1c(SCC(=O)Nc2ccc(C(=O)/C=C/c3cc(OC)c(OC)c(OC)c3)cc2)nnc1-c1cc(-c2ccc(Cl)cc2)nc2ccccc12	62%	-16.3% (active)	52.1%	97.6%	87.9%	87.1%	88.4%	97.3%	83.7%	75.6%	78.4%	75%	92.9%	90.7%	38.6%	50%	103%	85.8
Cc1cc(C(C#N)c2ccc(Cl)cc2)c(Cl)cc1NC(=O)c1cc(I)cc(I)c1O (stereo not given)	27.6%	13.8%	53.4%	87.8%	82.6%	85.2%	51.7%	32.6%	26%	21.1%	66.4%	36.8%	55.7%	43.3%	43.2%	7.35% (active)	17.4%	34
CS(=O)(=O)c1nccc(-c2c(-c3cccc(OCCN4CCOCC4)c3)nc3sccn23)n1	78.3%	47.8%	92.1%	96.6%	76.8%	84.9%	80.2%	94.8%	88.7%	93.3%	81%	108%	98.4%	97.7%	69.3%	78.4%	101%	96.6
COc1cc(C(=O)n2nc(-c3cc(OC)c(OC)c(OC)c3)nc2N)cc(OC)c1OC	73.5%	92.4%	102%	97%	94.5%	87.5%	105%	101%	103%	99.2%	77.1%	100%	95.8%	99.9%	88.3%	91.1%	94.9%	
CCOC(=O)c1cc(C(=O)c2cc(OC)c(OC)c(OC)c2)n2ccc(-c3cc[n+](CC(=O)c4cc(OC)c(OC)c(OC)c4)cc3)cc12	-16.4% (active)	-22.2% (active)	7.09% (active)	92.5%	-33.2% (active)	99.3%	83.2%	82%	69.4%	94.4%	50.1%	-10.9% (active)	68.7%	-64.8% (active)	-29.3% (active)	-61.2% (active)	109%	45.3
O=C(N/N=C/c1ccc(Cl)cc1)c1ccccc1Nc1cccc(C(F)(F)F)c1	45.7%	82%	80.3%	96.9%	74.8%	84.9%	59.3%	60.3%	61.7%	88.8%	109%	60.2%	53%	79.6%	85.2%	66.1%	103%	
COc1cc2cc(Oc3ccc(NC(=O)c4ccccc4)cc3)c(C)nc2cc1OC	70.2%	96.8%	22.7%	112%	78.9%	73.4%	91.5%	83.4%	57.1%	81.3%	79.8%	82.3%	104%	109%	78.7%	87.1%	125%	
